Molecules are shown by their SMILES. ± gives the standard deviation of the averaged measurements.

The results in this text go back to the supplement of paper PMC5641865, “A screen for kinase inhibitors identifies antimicrobial imidazopyridine aminofurazans as specific inhibitors of the Listeria monocytogenes PASTA kinase PrkA” (The Journal of Biological Chemistry, 2017).
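Also: End-point A600 read in BHI broth at 37 °C with 2% DMSO, inhibition computed as (1 − OD with compound plus ceftriaxone ÷ OD with ceftriaxone only) × 100.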

In the assay the test system is Listeria monocytogenes 10403S. The assay is described as follows: growth inhibition relative to ceftriaxone-alone control; higher = stronger potentiation of ceftriaxone growth inhibition. Conditions: 10 µM; ceftriaxone 1 ug/ml; 12 h.
As for `NS(=O)(=O)c1ccc(-c2ccc3c(NC(=O)C4CC4)n[nH]c3c2)cc1`, the growth inhibition was -10.8 ± 16%.
Then `O=C(Nc1ccc(Oc2ccc3[nH]c(NC(=O)c4ccco4)nc3c2)cc1)Nc1cc(C(F)(F)F)ccc1F`, with 9.02 ± 5.9%.
For `Cc1cc2c(F)c(Oc3ncnn4cc(OC[C@@H](C)O)c(C)c34)ccc2[nH]1`, the growth inhibition was 15.5 ± 23%.
Then `CN1CCN(c2nc(C3=C(c4c[nH]c5ccccc45)C(=O)NC3=O)c3ccccc3n2)CC1` [Sotrastaurin (AEB071)], with 44.8 ± 28%; and `CCn1c(-c2nonc2N)nc2c(C#CC(C)(C)O)nc(OC[C@H](N)c3ccccc3)cc21`, with 66.2 ± 2.7%.
On to `CN(C)CCNC(=O)Nc1ccc(N(C)c2ccnc(Nc3ccc(CS(C)(=O)=O)cc3)n2)cc1`, for which the growth inhibition is -2.69 ± 2%.
Consider `COc1cc2c(cc1Nc1nc(Nc3cccc(F)c3C(N)=O)c3cc[nH]c3n1)N(C(=O)CN1CCN(C(C)C)CC1)CC2`, for which the growth inhibition is -7.97 ± 11%.
For `NCC(=O)Nc1ccc(-n2nc(C(F)(F)F)cc2-c2ccc3c(ccc4ccccc43)c2)cc1`, the growth inhibition worked out at 85.45 ± 0.52%.
With `COC(=O)c1ccc2c(C(=Nc3ccc(N(C)C(=O)CN4CCN(C)CC4)cc3)c3ccccc3)c(O)[nH]c2c1` [BIBF1120 (Vargatef)], the growth inhibition was 21.6 ± 14%.
As for `COc1cc(N2CCN(C(C)C)CC2)ccc1Nc1nc(Nc2ccc(F)cc2C(N)=O)c2cc[nH]c2n1`, the figure is -11.9 ± 7%; as for `CC[C@@H]1C(=O)N(C)c2cnc(Nc3ccc(C(=O)N[C@H]4CC[C@H](N5CCN(CC6CC6)CC5)CC4)cc3OC)nc2N1C(C)C` [BI6727 (Volasertib)], 56.9 ± 16%; as for `c1ccc(Cc2nc3ccc(Nc4ncnc5ccccc45)cc3[nH]2)cc1`, -14.5 ± 19%.
Then `CC(C)(C)c1cnc(CSc2cnc(NC(=O)C3CCNCC3)s2)o1`, with 29.5 ± 24%.
Regarding `COCCOc1ccc2c(c1)ncn2-c1ccc2cccc(N3CCC(N)CC3)c2n1`, the growth inhibition was 7.08 ± 14%.
With `Nc1nc(-c2ccc3c(c2)C(=Cc2cc(Br)c(O)c(Br)c2)C(=O)N3)cs1`, the growth inhibition worked out at 3.8 ± 2.8%.
In the case of `O=S(=O)(CCNCc1ccc(-c2ccc3ncnc(Nc4ccc(OCc5cccc(F)c5)c(Cl)c4)c3c2)o1)c1ccccc1`, the growth inhibition was -0.141 ± 13%.
As for `N#Cc1ccc(Oc2nccc(-c3c(-c4ccc(F)cc4)ncn3C3CCNCC3)n2)cc1`, the growth inhibition was -15.2 ± 18%.
Take `S=C(NCc1ccc2c(c1)OCO2)N1CCN(c2ncnc3c2oc2ccccc23)CC1` [Amuvatinib (MP-470)]: the growth inhibition was found to be 11.7 ± 22%.
As to `OCCn1cc(-c2cnc3nnn(Cc4ccc5ncccc5c4)c3n2)cn1`, the growth inhibition is 22.9 ± 24%.
On to `O=C(Nc1cccc(Cl)c1)Nc1ncc(CCNc2ncnc3ccsc23)s1`, for which the growth inhibition came out at 94.4 ± 2%.
For `O=C1NC(=O)/C(=C/c2ccc3c(c2)OC(F)(F)O3)S1`, the growth inhibition worked out at 41.2 ± 7.3%.
In the case of `COc1ccc(-c2coc3ncnc(N)c23)cc1`, the growth inhibition was determined as 8.14 ± 12%.
`N#CC[C@H](C1CCCC1)n1cc(-c2ncnc3[nH]ccc23)cn1`: the growth inhibition came to 10.6 ± 1.1%.
